Results on eight compounds are retold here after PubChem BioAssay (Tox21).

Assay [1] concerns the target Estrogen receptor beta (Homo sapiens) (UniProt Q92731). As to the kind of experiment: qHTS assay to identify small molecule antagonists of the estrogen receptor beta (ER-beta) signaling pathway (AID 1259378; active = well fitted inhibition curve with a large enough effect in the signal ratio in the repeat runs, not every such curve was filed as active; the % refers to the signal ratio; note: potency is the fitted concentration of half-maximal effect). An outline of the steps:
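ER-beta-UAS-bla HEK293T (GripTite) cells in 2% charcoal-stripped FBS medium were preincubated 6 hr at 37C, dosed with compound, then stimulated with 1 nM E2 (final) for 16 hr; beta-lactamase reporter read by B/G FRET fluorescence after 2 hr substrate loading.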
A general note: Quantitative high-throughput screening tests each substance at several concentrations.

The nature of assay [2]: qHTS assay to identify small molecule agonists of the androgen receptor (AR) signaling pathway in the presence of an antagonist - cell viability counter screen (AID 1259379).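 For activity change, negative = cytotoxicity: MDA-kb2 human breast cancer cells carrying an MMTV luciferase reporter; series mostly up to about 92 µM.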 Note: nearly all actives have a fitted effect of over 25% in size. Note: potency is the fitted concentration of half-maximal effect. An outline of the steps:
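Cells: MDA-kb2 (MMTV-luc, AR and GR elements), 3,000/well, 5 hr settle. Added: nilutamide 3.0uM final, then compounds (15 conc.). Incubation: 16 hr, 37C, no CO2. Read-out: CellTiter-Fluor, 1 hr, fluorescence.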

Assay [3] in a line: qHTS assay to identify small molecule agonists of the estrogen receptor beta (ER-beta) signaling pathway - cell viability counter screen (AID 1259380). Note: nearly all actives have a fitted effect of over 30% in size. Note: potency is the fitted concentration of half-maximal effect. An outline of the steps:
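HEK293T ER-beta-UAS-bla; 2% CS-FBS; 6 hr pre-plate, 16 hr cpd at 37C/5% CO2; LiveBLAzer read first, then CellTiter-Glo 30 min RT, luminescence.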

Assay [4] has as its target Androgen receptor (Homo sapiens) (UniProt P10275). The assay can be described thus: qHTS assay to identify small molecule agonists of the androgen receptor (AR) signaling pathway in the presence of an antagonist (AID 1259381; calls by dose curve; note: nearly all actives have a fitted effect of over 15% in size). An outline of the steps: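 MDA-kb2 cells, 3,000/well, rested 5hr at 37C/0% CO2 → nilutamide 3.0uM final or buffer → compounds, 15 conc. → 16hr at 37C → ONE-Glo, 30min RT → luminescence.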

Assay [5] in a line: qHTS assay to identify small molecule antagonists of the estrogen receptor beta (ER-beta) signaling pathway - cell viability counter screen (AID 1259382). For activity change, negative = cytotoxicity: series mostly up to about 92 µM. Note: nearly all actives have a fitted effect of over 55% in size. Note: potency is the fitted concentration of half-maximal effect. An outline of the steps:
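Cells: ER-beta-UAS-bla HEK293T, 2,000/well, 2% CS-FBS, 6 hr settle. Cpd + E2 (1nM final), 16 hr, 37C/5% CO2. Bla FRET substrate 2 hr RT, then CellTiter-Glo 30 min RT, luminescence.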

The target in assay [6] is Estrogen receptor (Homo sapiens) (UniProt P03372). The assay can be described thus: qHTS assay to identify small molecule agonists of the estrogen receptor alpha (ER-alpha) signaling pathway in the presence of an antagonist (AID 1259383; calls by dose curve; note: top concentration of the series differs between compounds; nearly all actives have a fitted effect of over 15% in size). An outline of the steps:
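VM7Luc4E2, endog. ER-alpha + 4×ERE-luc; charcoal-stripped FBS, phenol red-free, 5 d; 24hr plating; +10.0nM ICI-182,780 (final); cpds 15 conc, 22hr, 37C/5% CO2; ONE-Glo luminescence.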

The nature of assay [7]: qHTS assay to identify small molecule agonists or antagonists of the thyroid stimulating hormone receptor (TSHR) signaling pathway - wild type cell line counter screen (AID 1259384; calls by dose curve). Summed up: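 Wild-type HEK293 cells were plated 18 h at 37 C/5% CO2, pin-dosed with compound plus Ro20-1724 medium, held 30 min at room temperature, then given cAMP-d2 and anti-cAMP-cryptate; fluorescence was read after 1 h. Fifteen concentrations, triplicate.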

Assay [8] addresses Thyrotropin receptor (Homo sapiens) (UniProt P16473). As to the kind of experiment: qHTS assay to identify small molecule antagonists of the thyroid stimulating hormone receptor (TSHR) signaling pathway (AID 1259385; calls by dose curve; note: nearly all actives have a fitted effect of over 20% in size; note: potency is the fitted concentration of half-maximal effect). An outline of the steps: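 TSHR-HEK293 cells were plated and held 18 h at 37C/5% CO2, then given compound plus Ro20-1724 and stimulated with TSH at 1.5 ng/mL final. After 30 min at room temperature, cAMP was detected with cAMP-d2/anti-cAMP-cryptate (1 h) by fluorescence.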

Assay [9] is described as follows: qHTS assay to identify small molecule agonists of the estrogen receptor alpha (ER-alpha) signaling pathway in the presence of an antagonist - cell viability counter screen (AID 1259386). For activity change, negative = cytotoxicity: series mostly up to about 92 µM.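 Note: cells exposed to compounds for 22 h at 37 °C before the viability read; nearly all actives have a fitted effect of over 30% in size.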 Note: potency is the fitted concentration of half-maximal effect. Summed up: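 VM7Luc4E2, stripped-serum pre-culture 5 d; 24hr plating; +ICI-182,780 10.0nM final; cpds 15 conc, 22hr, 37C/5% CO2; CellTiter-Fluor added at 21hr, fluorescence 1hr later.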

Assay [10] in a line: qHTS assay to identify small molecule agonists of the progesterone receptor (PR) signaling pathway - cell viability counter screen (AID 1346799; calls by dose curve; note: nearly all actives have a fitted effect of over 45% in size; note: potency is the fitted concentration of half-maximal effect). An outline of the steps:
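Viability was scored by ATP luminescence (CellTiter-Glo, 30 min, room temperature) in the same wells used for the reporter readout, after 16 hr compound exposure of PR-UAS-bla HEK293T cells.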

Assay [11] in a line: qHTS assay to identify small molecule antagonists of the TGF-beta/Smad signaling pathway - cell viability counter screen (AID 1346824). Note: nearly all actives have a fitted effect of over 50% in size. An outline of the steps: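 SBE-bla HEK 293T cells were plated overnight at 37 C, then given compounds in DMSO plus TGF-beta1 (added as 0.25 ng/mL solution) for 5 hr. After the bla read, CellTiter-Glo was added to the same wells and luminescence read after 30 min at room temperature.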

Assay [12] can be described thus: qHTS assay to identify small molecule agonists of the TGF-beta/Smad signaling pathway - cell viability counter screen (AID 1346829). Note: top concentration of the series differs between compounds; nearly all actives have a fitted effect of over 45% in size. Summed up: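 SBE-bla HEK 293T cells plated overnight, compound exposure 5 hr at 37 C. Viability read in the same wells by CellTiter-Glo luminescence after 30 min at room temperature, following the beta-lactamase read.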
Assay [13] deals with Thyrotropin-releasing hormone receptor (Homo sapiens) (UniProt P34981). The assay can be described thus: qHTS assay to identify small molecule agonists of the thyrotropin-releasing hormone receptor (TRHR) signaling pathway (AID 1346891; calls by dose curve;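 note: HEK293 cells expressing TRHR with calcium dye readout; series mostly up to about 58 µM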). Summed up: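 Kinetic fluorescence (3 min, 1 s intervals) reported intracellular calcium after compound transfer onto TRHR-Hek293 cells pre-loaded with dye for 2 h at 37 °C.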

Assay [14] can be described thus: Human pregnane X receptor (PXR) small molecule agonists, qHTS cell viability counter screen (AID 1346977). Note: nearly all actives have a fitted effect of over 50% in size. Note: potency is the fitted concentration of half-maximal effect. Summed up:
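HepG2 cells stably carrying the PXR-Luc reporter are cultured with 5% charcoal-stripped FBS and treated with compounds for 24hr. CellTiter-Fluor is added at 23hr and fluorescence is read after 1hr.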

The target in assay [15] is Estrogen receptor beta (Homo sapiens) (UniProt Q92731). The assay can be described thus: qHTS assay to identify small molecule agonists of the estrogen receptor beta (ER-beta) signaling pathway (AID 1259377; active = well fitted activation curve with a large enough effect in the signal ratio in the repeat runs, not every such curve was filed as active; the % refers to the signal ratio). An outline of the steps:
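Measured by fluorescence intensity from a B/G FRET beta-lactamase substrate (2 h, room temperature) in ER-beta-UAS-bla HEK293T cells treated with DMSO-dissolved compounds for 16 hr at 37C and 5% CO2.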

Assay [16] deals with Progesterone receptor (Homo sapiens) (UniProt P06401). As to the kind of experiment: qHTS assay to identify small molecule agonists of the progesterone receptor (PR) signaling pathway (AID 1346784; calls by dose curve; note: nearly all actives have a fitted effect of over 30% in size). An outline of the steps:
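The screen uses PR-UAS-bla HEK 293T cells in charcoal-stripped serum (2%). Compounds are applied for 16 hr at 37C after a 6 hr pre-incubation, and reporter activity is detected with a FRET beta-lactamase substrate after 2 hr at room temperature.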

Assay [17] shares this target. The assay can be described thus: qHTS assay to identify small molecule antagonists of the progesterone receptor (PR) signaling pathway (AID 1346795; active = well fitted inhibition curve with a large enough effect in the signal ratio in the repeat runs, not every such curve was filed as active; the % refers to the signal ratio; note: potency is the fitted concentration of half-maximal effect). Summed up: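 After 6 hr plating at 37C in 2% stripped-serum medium, PR-UAS-bla HEK293T cells got compounds, then 1 nM R5020. Sixteen hours later, LiveBLAzer substrate was applied for 2 hr at room temperature and fluorescence was recorded.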

Assay [18] in a line: qHTS assay to identify small molecule agonists of the TGF-beta/Smad signaling pathway (AID 1346859; active = well fitted activation curve with a large enough effect in the signal ratio in the repeat runs, not every such curve was filed as active; the % refers to the signal ratio; note: series mostly up to about 77 µM). Summed up:
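Dual-wavelength fluorescence (460/530 nm emission) quantified beta-lactamase expression under the Smad binding element in HEK 293T cells following 5 hr compound treatment at 37 C.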

The target in assay [19] is Thyrotropin-releasing hormone receptor (Homo sapiens) (UniProt P34981). As to the kind of experiment: qHTS assay to identify small molecule antagonists of the thyrotropin-releasing hormone receptor (TRHR) signaling pathway (AID 1346877; active = well fitted inhibition curve with a large enough effect in the repeat runs, not every such curve was filed as active; note: series mostly up to about 51 µM). An outline of the steps:
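Intracellular calcium fluorescence, read kinetically every second over 3 min, reports TRH-evoked signalling in HEK293 cells carrying TRHR. Test compounds were added 5 min ahead of a 1 nM TRH challenge.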

Assay [20] can be described thus: qHTS assay to identify small molecule antagonists of the progesterone receptor (PR) signaling pathway - cell viability counter screen (AID 1346798). Note: series mostly up to about 92 µM; nearly all actives have a fitted effect of over 50% in size. Summed up:
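Viability was determined by ATP-based luminescence (CellTiter-Glo) in PR-UAS-bla HEK293T cells cultured in 2% charcoal-stripped serum and incubated 16 hr with compounds under R5020 stimulation.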

Unmarked numbers belong to inactive results. Records with an inconclusive call do not appear. Active and inactive are the calls of the source. Unless noted, calls come from the whole dose curve; as a rule, active = well fitted curve in the direction sought with a large enough effect in the repeat runs; inconclusive = weak or mixed curves; inactive = no such curve, though single readings can be large; an effect the other way counts as inactive or inconclusive.
% is set by controls: 0 for no effect and ±100 for the full control effect.

Chain of Estrogen receptor beta (Homo sapiens) (Q92731 whole entry, looked up): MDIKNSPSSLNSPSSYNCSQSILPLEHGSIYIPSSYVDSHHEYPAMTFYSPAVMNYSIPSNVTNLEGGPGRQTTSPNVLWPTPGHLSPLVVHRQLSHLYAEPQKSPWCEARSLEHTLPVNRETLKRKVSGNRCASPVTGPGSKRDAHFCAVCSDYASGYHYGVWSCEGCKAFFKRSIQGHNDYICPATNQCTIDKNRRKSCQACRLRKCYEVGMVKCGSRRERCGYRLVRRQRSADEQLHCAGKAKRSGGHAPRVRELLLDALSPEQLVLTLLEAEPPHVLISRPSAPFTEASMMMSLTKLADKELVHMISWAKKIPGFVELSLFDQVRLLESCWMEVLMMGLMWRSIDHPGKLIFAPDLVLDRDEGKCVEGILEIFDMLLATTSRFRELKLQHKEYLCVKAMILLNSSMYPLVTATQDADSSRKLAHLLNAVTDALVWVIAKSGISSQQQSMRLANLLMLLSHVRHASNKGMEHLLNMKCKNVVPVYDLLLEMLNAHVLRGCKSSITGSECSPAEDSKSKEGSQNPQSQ
Chain of Progesterone receptor (Homo sapiens) (P06401 whole entry, looked up): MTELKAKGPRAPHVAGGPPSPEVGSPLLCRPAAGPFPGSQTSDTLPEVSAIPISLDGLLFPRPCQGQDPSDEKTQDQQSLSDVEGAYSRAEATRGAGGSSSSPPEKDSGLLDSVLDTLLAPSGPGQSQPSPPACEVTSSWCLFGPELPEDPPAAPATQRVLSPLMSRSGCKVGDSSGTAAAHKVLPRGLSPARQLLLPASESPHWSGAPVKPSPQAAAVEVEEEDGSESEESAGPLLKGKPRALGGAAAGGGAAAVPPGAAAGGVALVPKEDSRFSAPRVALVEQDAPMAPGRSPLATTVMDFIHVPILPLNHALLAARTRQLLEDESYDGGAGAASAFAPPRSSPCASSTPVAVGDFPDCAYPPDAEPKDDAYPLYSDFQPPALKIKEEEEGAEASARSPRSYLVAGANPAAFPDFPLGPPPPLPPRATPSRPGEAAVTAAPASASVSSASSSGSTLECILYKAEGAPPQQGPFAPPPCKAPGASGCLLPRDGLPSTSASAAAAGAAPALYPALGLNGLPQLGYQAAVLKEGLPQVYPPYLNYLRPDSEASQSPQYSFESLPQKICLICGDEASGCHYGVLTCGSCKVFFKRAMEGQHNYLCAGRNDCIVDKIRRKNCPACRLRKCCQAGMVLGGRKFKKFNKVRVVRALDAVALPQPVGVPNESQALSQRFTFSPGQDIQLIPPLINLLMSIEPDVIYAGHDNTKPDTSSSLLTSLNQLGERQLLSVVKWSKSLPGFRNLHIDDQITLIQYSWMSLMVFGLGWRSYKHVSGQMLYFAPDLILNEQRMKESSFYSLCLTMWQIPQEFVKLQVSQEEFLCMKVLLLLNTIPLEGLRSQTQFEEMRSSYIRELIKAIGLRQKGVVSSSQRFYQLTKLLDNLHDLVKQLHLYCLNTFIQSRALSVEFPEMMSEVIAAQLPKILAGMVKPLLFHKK
Chain of Estrogen receptor (Homo sapiens) (P03372 whole entry, looked up): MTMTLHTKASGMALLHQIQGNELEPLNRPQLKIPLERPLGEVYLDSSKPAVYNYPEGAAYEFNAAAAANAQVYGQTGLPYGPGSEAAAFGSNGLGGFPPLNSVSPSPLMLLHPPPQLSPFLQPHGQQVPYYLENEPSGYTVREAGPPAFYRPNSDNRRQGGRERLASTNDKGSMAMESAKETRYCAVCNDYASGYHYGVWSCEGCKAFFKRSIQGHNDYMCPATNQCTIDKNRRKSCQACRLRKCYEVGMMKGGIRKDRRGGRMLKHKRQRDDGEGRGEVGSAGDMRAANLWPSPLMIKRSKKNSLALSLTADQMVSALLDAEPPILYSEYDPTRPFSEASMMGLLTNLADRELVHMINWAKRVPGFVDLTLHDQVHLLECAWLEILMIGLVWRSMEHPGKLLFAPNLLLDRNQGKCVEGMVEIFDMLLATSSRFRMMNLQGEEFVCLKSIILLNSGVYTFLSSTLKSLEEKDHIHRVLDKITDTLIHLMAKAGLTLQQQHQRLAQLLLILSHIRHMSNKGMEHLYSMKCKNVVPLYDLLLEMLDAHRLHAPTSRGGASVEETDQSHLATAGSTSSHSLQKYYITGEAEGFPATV
Chain of Androgen receptor (Homo sapiens) (P10275 whole entry, looked up): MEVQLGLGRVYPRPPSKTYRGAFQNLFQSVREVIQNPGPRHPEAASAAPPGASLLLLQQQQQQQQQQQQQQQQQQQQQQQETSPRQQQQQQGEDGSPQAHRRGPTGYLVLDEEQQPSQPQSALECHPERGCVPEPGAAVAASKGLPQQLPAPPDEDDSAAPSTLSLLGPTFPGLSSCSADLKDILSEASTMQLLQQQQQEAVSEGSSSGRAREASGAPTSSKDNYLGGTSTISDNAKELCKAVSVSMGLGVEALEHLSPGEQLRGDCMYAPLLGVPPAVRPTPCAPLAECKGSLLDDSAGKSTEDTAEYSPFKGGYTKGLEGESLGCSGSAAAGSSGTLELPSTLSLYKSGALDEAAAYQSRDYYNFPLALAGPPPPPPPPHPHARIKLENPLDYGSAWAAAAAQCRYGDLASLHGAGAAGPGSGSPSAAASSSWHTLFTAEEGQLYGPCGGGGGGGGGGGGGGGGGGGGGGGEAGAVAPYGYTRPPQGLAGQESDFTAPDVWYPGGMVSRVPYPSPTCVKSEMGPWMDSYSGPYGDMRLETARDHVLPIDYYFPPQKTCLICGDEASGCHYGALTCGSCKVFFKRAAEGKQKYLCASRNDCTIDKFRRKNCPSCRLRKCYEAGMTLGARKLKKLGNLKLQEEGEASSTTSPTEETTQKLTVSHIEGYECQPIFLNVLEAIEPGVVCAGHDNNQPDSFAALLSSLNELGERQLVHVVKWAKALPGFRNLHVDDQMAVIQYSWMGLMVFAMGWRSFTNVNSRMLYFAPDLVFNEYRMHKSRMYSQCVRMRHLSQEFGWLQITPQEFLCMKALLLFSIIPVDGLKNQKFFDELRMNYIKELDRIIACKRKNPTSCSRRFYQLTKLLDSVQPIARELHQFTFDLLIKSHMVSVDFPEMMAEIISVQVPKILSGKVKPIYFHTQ
Chain of Thyrotropin receptor (Homo sapiens) (P16473 whole entry, looked up): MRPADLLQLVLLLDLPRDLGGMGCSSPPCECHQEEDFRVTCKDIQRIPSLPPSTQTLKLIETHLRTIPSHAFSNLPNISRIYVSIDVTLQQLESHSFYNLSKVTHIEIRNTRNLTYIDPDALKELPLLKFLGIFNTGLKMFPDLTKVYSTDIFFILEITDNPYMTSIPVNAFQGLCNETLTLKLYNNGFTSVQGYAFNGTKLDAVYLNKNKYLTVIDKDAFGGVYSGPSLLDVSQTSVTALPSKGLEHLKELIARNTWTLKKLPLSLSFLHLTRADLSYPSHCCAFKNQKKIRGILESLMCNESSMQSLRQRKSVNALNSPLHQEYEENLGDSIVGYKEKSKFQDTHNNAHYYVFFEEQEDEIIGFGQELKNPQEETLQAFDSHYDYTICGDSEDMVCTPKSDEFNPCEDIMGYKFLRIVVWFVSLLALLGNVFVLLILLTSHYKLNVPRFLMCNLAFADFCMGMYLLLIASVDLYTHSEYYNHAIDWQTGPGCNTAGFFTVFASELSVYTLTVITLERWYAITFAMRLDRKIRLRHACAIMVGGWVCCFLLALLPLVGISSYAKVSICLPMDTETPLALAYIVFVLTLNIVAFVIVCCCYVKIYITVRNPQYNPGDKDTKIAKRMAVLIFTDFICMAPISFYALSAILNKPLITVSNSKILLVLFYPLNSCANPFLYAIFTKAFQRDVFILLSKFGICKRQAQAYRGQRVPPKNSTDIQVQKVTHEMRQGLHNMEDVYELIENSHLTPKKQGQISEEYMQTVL
Chain of Thyrotropin-releasing hormone receptor (Homo sapiens) (P34981 whole entry, looked up): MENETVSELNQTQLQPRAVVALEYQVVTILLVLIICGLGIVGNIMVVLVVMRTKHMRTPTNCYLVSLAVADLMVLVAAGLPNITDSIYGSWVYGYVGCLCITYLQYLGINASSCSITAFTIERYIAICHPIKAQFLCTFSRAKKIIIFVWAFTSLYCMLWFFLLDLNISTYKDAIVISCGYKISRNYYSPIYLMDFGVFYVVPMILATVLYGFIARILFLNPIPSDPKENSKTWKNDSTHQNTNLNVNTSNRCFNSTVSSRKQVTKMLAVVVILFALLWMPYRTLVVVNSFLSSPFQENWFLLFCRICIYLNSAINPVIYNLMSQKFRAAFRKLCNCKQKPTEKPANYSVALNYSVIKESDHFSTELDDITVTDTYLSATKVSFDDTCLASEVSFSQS

With `Cc1oc(-c2ccccc2)nc1CCOc1ccc(C[C@H](Nc2ccccc2C(=O)c2ccccc2)C(=O)O)cc1`, the Potency is 27.3 µM (active) in assay [1]; 54.5 µM (active) in assay [2]; 27.3 µM (active) in assay [3]; 24.3 µM (active) in [5]; 48.6 µM (active) in assay [9]; 27.3 µM (active) in assay [10]. Also, the Potency in assay [14] was 54.5 µM (active). The Potency result in assay [4], in [6], in assay [8], in assay [11], in assay [12] and in assay [13] was “inactive” throughout. In addition, the result in [7] was inactive.
In the case of `NC1(c2ccc(-c3nc4ccn5c(=O)[nH]nc5c4cc3-c3ccccc3)cc2)CCC1`, the Potency result in assay [15], in [6], in [17], in [11], in assay [12] and in assay [13] was “inactive” in each case. Besides, the Potency in assay [2] was 16.8 µM (active); in [3], 1.19 µM (active); in assay [5], 2.11 µM (active); in assay [8], 29.8 µM (active); in [14] it was 26.6 µM (active). Further, the compound was called inactive in [16].
On to `Nc1ncnc2c1ncn2[C@@H]1O[C@H](COP(=O)(O)O)[C@@H](O)[C@H]1O`, for which the Potency result in assay [15], in assay [2], in assay [5], in [8], in assay [9] and in [10] was “inactive” each time. Also, the Potency entry in assay [11], in assay [12], in [18], in assay [19], in assay [13] and in assay [14] was “inactive” each time. The Potency in [3] was 26.6 µM (active). Further, the outcome in assay [7] and in assay [16] was inactive.
For the compound `COc1cccc(OC)c1O`, the Potency entry in assay [1], in [2], in [4], in [5], in assay [8] and in assay [9] was “inactive” throughout. The Potency result in assay [17], in [20], in [10], in assay [18], in assay [13] and in [14] was “inactive” in each case. Moreover, the outcome in assay [7] and in [16] was inactive.
Regarding `CCCC(O)C(O)CO` (stereo unspecified), the Potency result in assay [1], in [2], in assay [4], in assay [5], in assay [8] and in assay [9] was “inactive” each time. In addition, the Potency result in [17], in assay [20], in assay [10], in assay [11], in assay [18] and in assay [19] was “inactive” in each case. In addition, the Potency result in [13] and in assay [14] was “inactive” each time. Besides, the compound was classed as inactive in assay [7] and in [16].
As for `COC(=O)NCCC[Si](OC)(OC)OC`, the Potency result in assay [1], in assay [2], in [5], in assay [8], in assay [9] and in [11] was “inactive” in each case. Also, the Potency result in [12], in assay [18], in assay [19], in assay [13] and in assay [14] was “inactive” throughout. Further, in assay [7], the outcome was inactive.
With `S=C(SSSSSSC(=S)N1CCCCC1)N1CCCCC1`, the Potency in assay [1] and in [17] was 13.4 µM (active) in each case. In addition, the values for the activity change, negative = cytotoxicity in [2], in [12] and in assay [14] were -6.95% [at 19 µM], -0.13% [at 15.8 µM] and 0.702% [at 19 µM], respectively. The activation in assay [6] was 7.24% [at 19 µM]; in [18], 10.4% [at 15.8 µM]; in assay [13], 4.08% [at 11.8 µM]. For the same compound, the viability change, negative = cytotoxic in assay [11] is 17.4% [at 15.8 µM]. The activity, negative = inhibition in [19] is -6.79% [at 10.5 µM].
As for `CCOC(/C=C(\C)CCC=C(C)C)OCC`, the Potency result in assay [1], in assay [2], in [3], in [5], in assay [6] and in assay [8] was “inactive” in each case. The Potency entry in assay [9], in assay [17], in [20], in assay [10], in [11] and in assay [12] was “inactive” throughout. Also, the Potency entry in [18], in [19], in [13] and in assay [14] was “inactive” throughout. Moreover, the compound was called inactive in assay [7] and in assay [16].
